Screening results deposited in PubChem BioAssay by National Center for Advancing Translational Sciences (NCATS).
Compounds with a hit are over-represented: about 6% of the library has one in this group of screens.
D1 ag: human D1 receptor agonism. P21728. HEK293 T-REx D1 cells, calcium flux, agonist mode. activation, % at 2 µM. 360,000 compounds, 1% hits. AID 504660; in the data active = activation above about 30%; also: 0% is about no effect
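Inducible HEK293 T-REx D1 cells, force-coupled to calcium signalling, were plated at 4000 cells/well with tetracycline and held overnight at 30 C. After no-wash calcium dye loading, compound-evoked calcium rise over 180 s flagged agonists.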
DRD3 agonist: D3 dopamine receptor (human) agonism. P35462. D3R DiscoveRx beta-arrestin cells, luminescence, 90 min. max activation, %. 410,000 compounds, 0.58% hits. AID 652048; in the data active = max activation above about 30%; also: 0% is about no effect
Target sequence (P35462 whole entry, looked up): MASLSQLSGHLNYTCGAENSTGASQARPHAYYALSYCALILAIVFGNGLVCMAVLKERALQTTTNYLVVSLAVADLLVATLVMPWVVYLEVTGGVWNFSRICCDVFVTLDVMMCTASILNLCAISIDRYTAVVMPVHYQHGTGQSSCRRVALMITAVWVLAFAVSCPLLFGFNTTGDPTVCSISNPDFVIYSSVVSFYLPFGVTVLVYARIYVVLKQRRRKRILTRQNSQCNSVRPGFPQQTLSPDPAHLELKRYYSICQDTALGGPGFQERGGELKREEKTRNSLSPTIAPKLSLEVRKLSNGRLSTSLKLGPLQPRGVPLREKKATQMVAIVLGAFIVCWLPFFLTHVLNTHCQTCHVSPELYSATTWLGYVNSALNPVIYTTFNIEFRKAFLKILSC
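Agonist mode: compounds and dopamine controls were applied to plated cells for 90 min at 37 degrees C after an overnight attachment at 1500 cells/well. Luminescent read-out followed 30 - 60 minutes at room temperature with DiscoveRx detection reagent.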
D1 PAM: human D1 dopamine receptor positive modulation; AID 504651; 360,000 compounds, 0.036% hits; P21728; HEK293 TREx D1 cells, calcium flux, dopamine EC20 potentiation; potentiation, % at 10 µM; in the data active = potentiation above about 30%; also: 0% is about no effect
D3 antag: antagonists of human D3 dopamine receptor; P35462; D3R cells, DiscoveRx beta-arrestin luminescence, antagonist mode; active compounds read low; max response, negative = inhibition, %; 360,000 compounds, 2.5% hits; in the data active = max response below about -50%; inconclusive = no clear call, values can overlap the other calls; also: % is scaled to controls: 0 for no effect and ±100 for the full control effect
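Cells plated overnight at 1500 cells/well, then exposed to library compounds with dopamine controls for 90 minutes at 37 degrees C. DiscoveRx reagent added for 30–60 minutes at room temperature; luminescence read, quantitative HTS format.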
D1 antagonist: antagonists of human D1 dopamine receptor; P21728; HEK293 TREx D1 cells, calcium flux, dopamine EC80; active compounds read low; activity change, negative = inhibition, % at 10 µM; 360,000 compounds, 3.2% hits; in the data active = activity change below about -30%; also: % is scaled to controls: 0 for no effect and ±100 for the full control effect
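Allosteric or orthosteric antagonism assessed as attenuation of the calcium response to EC80 dopamine, added 180 s after compound, in induced HEK293 Trex D1 cells loaded with no-wash calcium dye.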
* marks the source's active call; other numbers are inactive results.

CC(C(=O)Nc1ccc2c(c1)OCO2)c1ccc([N+](=O)[O-])cc1 (centres undefined) was read as D1 ag 112.4*, DRD3 agonist -5.0, D1 PAM -2.0, D3 antag -4.6 and D1 antagonist 5.1.
COc1cc2c(cc1NC(=O)c1cc(-c3cccnc3)nc3ccc(C)cc13)oc1ccccc12 was read as D1 ag 4.6, DRD3 agonist 56.1*, D1 PAM 2.4, D3 antag 15.8 and D1 antagonist 4.4.
COC(=O)CC1Oc2ccccc2-n2cc(-c3ccc(F)cc3)nc21 (centres undefined) was read as D1 ag 2.7, DRD3 agonist -3.2, D1 PAM -3.8 and D1 antagonist 5.6.
Screening COc1ccc(C(C)=O)cc1COC(=O)c1c(C)noc1C returned D1 ag 0.3, DRD3 agonist 5.0, D1 PAM -5.2, D3 antag -1.5 and D1 antagonist -43.7*.
For Nc1cccc(N2C(=O)c3cccc4c(N)ccc(c34)C2=O)c1 the results were D1 ag 156.0*, DRD3 agonist -0.7, D1 PAM -4.0, D3 antag 19.7 and D1 antagonist -9.3.
Screening CCOC(=O)N1CCC(NC(=O)c2c(C)nn(-c3cccc(C)c3)c2-n2cccc2)CC1 returned D1 ag 3.9, DRD3 agonist 12.9, D1 PAM -3.0 and D1 antagonist 2.6.
For Cc1c(NC(=O)C(C)OC(=O)COc2ccccc2)c(=O)n(-c2ccccc2)n1C (centres undefined) the results were D1 ag 2.3, DRD3 agonist 2.5, D1 PAM -0.2, D3 antag 5.5 and D1 antagonist -0.2.
COC(=O)c1ccc(/C=N/OCC(=O)NCc2ccc(F)cc2)cc1 was read as D1 ag 0.8, DRD3 agonist 13.0, D1 PAM -4.0, D3 antag 12.5 and D1 antagonist -50.9*.
Cc1cc2c(cc1C)N[C@]1(C[C@H]3CCCC(=O)N4CC[C@@H](C1)[C@@H]34)C(=NC(C)(C)CC(C)(C)C)N2 was read as DRD3 agonist -25.4 and D3 antag 5.4.
O=C(Nc1ccc(Cl)cc1)N1CCN(C(=O)C2CCCO2)CC1 (centres undefined) was read as D1 ag 1.1, DRD3 agonist 6.6, D1 PAM -2.7, D3 antag 9.4 and D1 antagonist -19.8.
Screening C/C=C(\C)C(=O)OC1[C@H](OC(C)=O)C2(CO)C(CC1(C)C)C1=CCC3C4(C)CCC(O[C@@H]5O[C@H](C(=O)O)[C@@H](O[C@@H]6O[C@H](CO)[C@@H](O)[C@H](O)[C@H]6O)[C@H](O)[C@H]5O[C@H]5O[C@H](CO)[C@@H](O)[C@H](O)[C@H]5O)[C@](C)(CO)C4CCC3(C)[C@]1(C)C[C@H]2O (some centres undefined) returned DRD3 agonist -44.0 and D3 antag -120.7*.
Screening O=C(O)CCc1nn2c3ccccc3nc2n(CCN2CCCCC2)c1=O returned D1 ag 6.6, DRD3 agonist 2.4, D1 PAM -4.8, D3 antag 5.8 and D1 antagonist -30.6*.
`COc1ccc(CNC(=O)NC2CCCCC2)cc1` gave D1 ag 0.3, DRD3 agonist 3.9, D1 PAM 0.8, D3 antag -18.7 and D1 antagonist -4.7.
For COc1ccc(CNC(=O)c2ccc(-c3nc(CSc4ccccc4)c(C)o3)cc2)cc1OC the results were D1 ag 1.2, DRD3 agonist -4.5, D1 PAM -2.9 and D1 antagonist -13.4.
`CCCSCCCNC(=O)CN1C(=O)COc2ccc(S(=O)(=O)N3CCC(C)CC3)cc21` gave D1 ag 3.0, DRD3 agonist -6.3, D1 PAM -2.4 and D1 antagonist 5.2.
`CCCN(CCC)CC(O)Cn1cc(/C=C/C(=O)c2ccc(Br)cc2)c2ccccc21` (centres undefined) gave D1 ag 33.4*, DRD3 agonist -15.8, D1 PAM -2.6 and D1 antagonist -13.4.
Cc1cc(CN2CCCCC2C(=O)Nc2ccc(Oc3cccnc3)cc2)oc1C (centres undefined) was read as D1 ag 3.2, DRD3 agonist 0.0, D1 PAM -5.7, D3 antag 18.3 and D1 antagonist -33.0*.
Screening CC(C)(C)NC(=O)c1ccc2nc(CCc3ccccc3)oc2c1 returned D1 ag 2.1, DRD3 agonist -6.4, D1 PAM -0.1 and D1 antagonist -7.9.
COc1ccc2cc(C(c3nnnn3C(C)(C)C)N3CCSCC3)c(=O)[nH]c2c1 (centres undefined) was read as D1 ag 4.6, DRD3 agonist -7.0, D1 PAM -1.1, D3 antag -57.1* and D1 antagonist 2.4.
Screening O=C(Nc1c(C(=O)O)oc2ccccc12)c1ccc(C(F)(F)F)cc1 returned D1 ag 2.6, DRD3 agonist 2.9, D1 PAM 1.7 and D1 antagonist 4.3.
Cc1cc(C)c(C#N)c(N2CCN(Cc3ccc4c(c3)OCO4)CC2)n1 was read as D1 ag 3.4, DRD3 agonist -20.0, D1 PAM -2.3, D3 antag -56.8* and D1 antagonist 5.9.
COc1ccc(N(CC(=O)Nc2ccc(C)c(C)c2)S(=O)(=O)c2ccc(C)cc2)cc1OC was read as D1 ag 0.6, DRD3 agonist -1.4, D1 PAM -3.3 and D1 antagonist -29.8.
Screening CC[C@@H](C)CCCCC(=O)N[C@@H](CCNCS(=O)(=O)O)C(=O)N[C@H](C(=O)N[C@@H](CCNCS(=O)(=O)O)C(=O)N[C@H]1CCNC(=O)[C@H]([C@@H](C)O)NC(=O)[C@H](CCNCS(=O)(=O)O)NC(=O)[C@H](CCNCS(=O)(=O)O)NC(=O)[C@H](CC(C)C)NC(=O)[C@@H](CC(C)C)NC(=O)[C@H](CCNCS(=O)(=O)O)NC1=O)[C@@H](C)O returned DRD3 agonist 5.8.
For CCC[C@@H](CN1CCC[C@H]1CN1C(N)=NC[C@H]1CC(C)C)N1C[C@@H](Cc2ccccc2)N(CCc2ccc(Cl)c(Cl)c2)C1=N the results were DRD3 agonist -22.9 and D3 antag -29.4.
`CCC(C)NC(=O)c1ccc(NS(=O)(=O)c2ccc3[nH]c(=O)[nH]c3c2)cc1` (centres undefined) gave D1 ag 0.7, DRD3 agonist 5.6, D1 PAM -3.1, D3 antag 21.3 and D1 antagonist -32.6*.
For CCOc1ccc(CCNC(=O)c2c(C)oc3ncn(CC(C)C)c(=O)c23)cc1 the results were D1 ag 0.0, DRD3 agonist 0.5, D1 PAM -4.8 and D1 antagonist -8.7.
For Cc1cc(NCc2ccccc2)nc2ccccc12 the results were D1 ag 34.3*, DRD3 agonist -5.1, D1 PAM -21.7, D3 antag -57.3* and D1 antagonist -66.2*.
Screening COc1cccc(NC(=O)CSc2nc(=O)n(Cc3cccnc3)c3c2CCC3)c1 returned D1 ag -1.0, DRD3 agonist 2.4 and D1 PAM 5.1.
For CC1=C(C(=O)OCc2ccccc2)C(c2cccc(Cl)c2Cl)NC(=O)N1CCCCCC(=O)O (centres undefined) the results were D1 ag 2.5, DRD3 agonist 0.1, D1 PAM 0.5, D3 antag 16.9 and D1 antagonist -32.8*.
Screening COc1ccc(-n2nnnc2C(C2CC2)N2CCN(C/C=C/c3ccccc3)CC2)cc1 (centres undefined) returned DRD3 agonist -3.4 and D3 antag -80.9*.
COc1cccc(CNC(=O)Cn2nc(N3CCN(c4ccccc4OC)CC3)ccc2=O)c1 was read as D1 ag 3.4, DRD3 agonist -20.4, D1 PAM -3.0 and D1 antagonist -14.7.
